Screening data (PubChem BioAssay)
Sampled rows, rich in hits. Any-hit rate of the full collection: about 17%.
ATXN2 expr inh – ATXN2 expression inhibition; HEK-293 ATXN2-luciferase reporter, luminescence, 24 h; Potency, µM (series often up to 57 µM), for the others: at the top dose activity change, negative = inhibition, most hits filed as inhibitors; 0.72% of 360,000 active; note: % is set by controls: 0 for no effect and ±100 for the full control effect; nearly all actives have a fitted effect of over 55% in size
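ATXN2-luciferase reporter cells (luciferase flanked by upstream and downstream ATXN2 gene portions) were treated 24 h at 37 °C with compounds at up to 57 uM. SteadyGlo luminescence gave expression; GF-AFC fluorescence gave viability.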
DT40 TDP1 no CPT – qHTS for Inhibitors of human tyrosyl-DNA phosphodiesterase 1 (TDP1): qHTS in cells in absence of CPT; DT40 Tdp1-/- hTDP1 cells, no CPT, ATP luminescence, 48 h; Potency, µM (titrated, usually from 46.2 µM), inactives show top-dose activity change, negative = growth inhibition, hits mostly inhibitors; 15% of 420,000 active; AID 686978, 2013; note: % is set by controls: 0 for no effect and ±100 for the full control effect; nearly all actives have a fitted effect of over 55% in size
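Chicken DT40 Tdp1-/- cells complemented with human TDP1, screened without camptothecin (DMSO vehicle only), 400 cells/well. Compounds pin-transferred, cells incubated at 37 °C for at least 48 hr. Growth read as ATP-dependent luminescence (CellTiter-Glo, 30 min at RT).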
S2 tox – viability counter-screen for ATXN expression inhibitors | S2 cells (HEK-293 line with an ATXN2-luciferase reporter) viability, CellTiter-Fluor protease fluorescence, 24 h | Potency, µM (doses to about 56.7 µM), actives largely listed as cytotoxic | 0.49% of 400,000 active; note: nearly all actives have a fitted effect of over 40% in size
DT40 TDP1 CPT – DT40-hTDP1 cell growth loss with CPT; 12% of 420,000 active; Potency, µM (top dose mostly 46.2 µM), without a hit: at the top dose activity change, negative = growth inhibition, most hits filed as inhibitors; chicken DT40 Tdp1-/-;hTDP1 cells + 20 nM CPT, ATP luminescence, 48 h; note: % is set by controls: 0 for no effect and ±100 for the full control effect; nearly all actives have a fitted effect of over 55% in size
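Chicken DT40 Tdp1-/- cells complemented with human TDP1, 400 cells/well, exposed to compounds plus 20 nM camptothecin for at least 48 h at 37 C; viability read as ATP content by CellTiter-Glo luminescence.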
HepG2 viability – counter-screen for TGF-b inhibitors: cytotoxicity in HepG2 cells. HepG2 CAGA-GFP viability, ATP luminescence, 18 h. Potency, µM (doses to about 46.1 µM), without a hit: top-dose activity change, negative = cytotoxicity, actives largely listed as cytotoxic. 0.76% of 410,000 active
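CellTiter-Glo luminescence gave cytotoxicity after 18 hours at 37 degrees C. The cells were HepG2 CAGA-GFP in 1% FBS DMEM, stimulated with 500 pg/mL TGF-beta after compound addition. %Activity was normalised to no-cell wells (complete cell-killing) and DMSO (no toxicity), and curves were fitted and classified.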
TGFb SMAD3 inh – inhibitors of TGF-b signaling; HepG2 CAGA-GFP TGF-b/SMAD3 reporter, GFP fluorescence, 18 h; TGF-beta stimulated, 500 pg/mL final; Potency, µM (titrated, usually from 46.1 µM), for inactives: at the highest dose activity, negative = inhibition, most hits filed as inhibitors; 1.2% of 410,000 active; note: % is set by controls: 0 for no effect and ±100 for the full control effect; nearly all actives have a fitted effect of over 65% in size
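Cell-based qHTS in HEPG2 carrying a CAGA-GFP Smad reporter; compounds added before 500 pg/mL final TGF-beta, 18 h incubation at 37 degrees C, GFP fluorescence quantified per cell by imaging cytometry.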
Active calls of the source: *; i = inactive; ? = inconclusive; / = no result shown; [ ] = dose if it differs, or a comment. Calls come from the whole dose curve; as a rule, active = well fitted curve in the direction sought with a large enough effect; inconclusive = small, poorly fitted or top-dose-only effect, or another doubt; inactive = no such curve, though single readings can be large; an effect the other way counts as inactive or inconclusive. Potency is the fitted concentration of half-maximal effect.

SMILES | ATXN2 expr inh | DT40 TDP1 no CPT | S2 tox | DT40 TDP1 CPT | HepG2 viability | TGFb SMAD3 inh
COc1ccc(S(=O)(=O)N2CCCOC2CNC(=O)C(=O)NCc2ccccc2C)cc1 (centres undefined) | / | -28% | ? | -19% | 1% | -10%
COc1cccc(C(=O)OC(C)C(=O)NCC2CCCCC2)c1 (centres undefined) | 6% | -1% | i | 10% | 2% | -7%
CN(C)C(=O)c1ccc(NC(=O)c2cccc(S(=O)(=O)N3CCCc4ccccc43)c2)cc1 | -24% | 16µM* | i | 23µM* | 6% | -6%
CCOc1ccccc1NC(=O)CSc1nc2c(oc3ccccc32)c(=O)n1-c1ccc(C)c(C)c1 | -10% | ? | i | ? | 0% | 6%
C/C(=N\NC(=S)Nc1ccc(C)cc1)c1cccc(N)c1 | 89% | ? | i | ? | -4% | 10%
O=C(NCc1ccco1)C1CC(c2ccc(C(F)(F)F)cc2)=NO1 (centres undefined) | 1% | 12µM* | i | 13µM* | 6% | 0%
Cc1ccc(S(=O)(=O)NCC(c2cccnc2)N2CCN(Cc3ccccc3)CC2)cc1 (centres undefined) | -6% | -27% | i | -25% | 1% | -15%
O=C(OCC(=O)N1CCCCC1)c1cc(NS(=O)(=O)c2ccc(Cl)c([N+](=O)[O-])c2)ccc1O | 0% | ? | i | -18% | -53% | ?
Cc1ccc(NC(=O)CSc2nnc3[nH]c(=O)cc(-c4ccccc4)n23)cc1Cl | / | 4% | / | -7% | -14% | -18%
Nc1c(C(=O)Nc2cccc(Cl)c2)sc2nc3c(cc12)CN(Cc1ccccc1)CC3 | -24% | 15µM* | i | 7.3µM* | -24% | -7%
O=C(NCC1CCCO1)c1cn(Cc2ccccc2)nc1-c1ccc(Cl)cc1 (centres undefined) | / | ? | i | -12% | -3% | -2%
CCC1CCCCN1C(=O)CSc1nnc(-c2ccc(Cl)s2)o1 (centres undefined) | 9% | -27% | ? | -15% | -5% | -6%
O=C(CSc1nnc(SCc2cccc3ccccc23)s1)Nc1ccc(C(=O)O)cc1 | -5%[11.3 µM] | 21µM* | i | 18µM* | 2% | 8%
CNC(C)C#Cc1ccc2oc3cccc(OC)c3c(=O)c2c1 (centres undefined) | -17% | ? | i | ? | -15% | -15%
Cc1ccc(CNc2cc(C)nc3nc(-c4ccc(C)cc4)nn23)cc1 | 11% | / | i | / | -4% | 3%
OC(c1ccccc1)c1cccnc1 (centres undefined) | -3% | 7% | i | -14% | -13% | 0%
COC(=O)N1CCC2(CC1)CCN(c1ccccn1)CC2 | / | -24% | / | 18% | / | /
CCOC(=O)Cn1c(=O)c2c(nc(Br)n2Cc2ccccc2Cl)n(C)c1=O | -24% | 23µM* | i | 18µM* | -21% | -1%
Cc1cc(C)cc(Oc2nc3ccccn3c(=O)c2/C=C(\C#N)C(=O)NC2CCS(=O)(=O)C2)c1 (centres undefined) | 0% | 9.2µM* | i | ? | -33% | 1%
COc1ccc(NC(=O)CCCCC(=O)Nc2ccc(OC)cc2OC)c(OC)c1 | -2% | -11% | i | -9% | -15% | 11%
CC(=O)Nc1cccc(NC(=O)CSc2cn(CC(=O)N3CCCCCC3)c3ccccc23)c1 | / | ? | / | 18µM* | -21% | 0%
COc1ccc(C(NC(=O)C2CCN(CCOc3ccc(Cl)cc3Cl)CC2)c2ccccc2C)cn1 (centres undefined) | ? | ? | / | ? | -102% | ?
CN(C(=O)CCc1ccccc1F)C1CCCN(Cc2ccccc2F)C1 (centres undefined) | 4% | 16µM* | i | 18µM* | 1% | ?
COc1ccc(N/C=C/C(=O)c2cc(OC)c(OC)c(OC)c2)cc1 | 17% | 1µM* | i | 1µM* | -6% | ?
CCOc1cccc(=O)c2c(C)n(C)c(C)c12 | -12% | ? | i | -45% | -18% | -3%
SMILES | ATXN2 expr inh | DT40 TDP1 no CPT | S2 tox | DT40 TDP1 CPT | HepG2 viability | TGFb SMAD3 inh
Cc1cc(C(=O)O)cc(S(=O)(=O)Nc2ccccc2C(=O)NC2CC2)c1C | 5% | 2% | i | 15% | 6% | 0%
CCC(C(=O)Nc1ccc(C(=O)OC)cc1)n1c(=O)c(-c2ccccc2NC(C)=O)nc2ccccc21 (centres undefined) | / | 3.3µM* | / | 15µM* | -5% | -19%
CCOC(=O)N1CCN(S(=O)(=O)c2ccc(OC)c(Cl)c2)CC1 | 0% | -23% | i | -8% | -4% | 0%
COc1ccc(-c2cc(=O)c3c(OC)c(OC)c(OC)c(OC)c3o2)cc1 | -29% | 16µM* | i | 23µM* | -30% | -14%
Cc1nc2nc(NC(=O)c3ccc(C(C)(C)C)cc3)[nH]n2c(=O)c1Cl | / | 6% | / | 8% | -3% | 1%
CC1(C(=O)Nc2cccc(OC(F)(F)F)c2)Cc2c(-c3cccc(C(F)(F)F)c3)ccnc2O1 (centres undefined) | -9% | ? | i | ? | -23% | ?
COc1cccc(N2CCN(C(=O)c3cccn3-c3nnc(N4CCCCC4)s3)CC2)c1 | / | ? | / | 15µM* | 3% | 0%
CC1(C(=O)Nc2ccccc2F)CCN1C(=O)Cc1ccc(-c2ccccc2)cc1 (centres undefined) | ? | 15µM* | i | ? | -14% | -19%
CCN(CC(=O)N1CCN(Cc2ccccc2)CC1)S(=O)(=O)c1ccc(F)cc1 | -4% | ? | i | ? | -28% | 1%
Cc1c(C)n(C(=O)CN2CCN(c3ccccn3)CC2)c2ccccc12 | -18% | 12µM* | i | ? | -1% | -6%
CCc1ccc(-n2c(SCc3ccccc3C)nc3[nH]ncc3c2=O)cc1 | / | 21µM* | / | ? | 22µM* | /
COc1ccccc1CNC(=O)CCCn1c(=O)c2cccn2c2ccccc21 | / | 29µM* | / | ? | -17% | /
